The values below come from PubChem BioAssay (NCI).

Each structure is given as a SMILES string. The panel holds about 83,000 compounds, 20% with a hit somewhere; the sample as a whole holds those more often.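 Compound tested at a single concentration for 48 hours in 96-well plates; a percent growth value below 10 was scored as active.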 Unmarked numbers belong to inactive results. Active and inactive are the calls of the source.

Common to all, as to assay: NCI-60 one-dose screen, 48 h (100 = growth as untreated, 0 = no growth, -100 = all killed)
Conditions in all cases: 10 µM

In experiment [1] the test system is SR leukemia.
Experiment [2] relates to RPMI-8226 leukemia.
In experiment [3] the test system is OVCAR-8 ovarian.
For experiment [4], the system named is OVCAR-5 ovarian.
Experiment [5] relates to OVCAR-4 ovarian.
The test system of experiment [6] is SK-OV-3 ovarian.
Experiment [7] has as its system IGROV1 ovarian.
The test system of experiment [8] is OVCAR-3 ovarian.
Experiment [9] relates to HS 578T breast.
Experiment [10] relates to NCI/ADR-RES ovarian.
The subject of experiment [11] is T-47D breast.
Experiment [12] relates to BT-549 breast.
Experiment [13] deals with MDA-MB-435 melanoma.
The test system of experiment [14] is SW-620 colon.
In experiment [15] the test system is MCF7 breast.
In experiment [16] the test system is HCT-116 colon.
The subject of experiment [17] is HCC-2998 colon.
Experiment [18] relates to KM12 colon.

As to `Nc1ccc(Sc2ccc3c4c2cccc4c(=O)n2c4ccccc4nc32)cc1`, the growth in experiment [1] is 16.1%; in experiment [2], 50.2%; in experiment [3], 50.7%; in experiment [4], 85.8%; in [5], 74%; in experiment [6], 53.9%. Moreover, the growth in experiment [7] is 34.5%; in experiment [8], 77.8%; in [9], 59.6%; in [10] it was 56.6%; in [11] it was 39.6%; in experiment [12], 59.1%. For the same molecule, the growth was 80.2% in [13]; 46.3% in experiment [14]; 23.6% in experiment [15]; 46.8% in [16]; 80.7% in experiment [17]; 73.6% in experiment [18].
For `Nc1ncncc1-c1ccc(F)cc1`, the growth in [1] was 127%; in [2], 109%; in experiment [3], 107%; in experiment [4], 115%; in experiment [5], 107%; in [6], 108%. For the same molecule, the growth in [7] was 110%; in experiment [8], 111%; in [9], 113%; in experiment [10], 107%; in [11], 96.7%; in experiment [12], 111%. The growth in [13] is 102%; in [14] it was 114%; in experiment [15] it was 110%; in experiment [16], 108%; in experiment [17], 109%; in [18] it was 110%.
In the case of `CCCN(CCC)CCCNC(=O)c1cc2c(-c3ccc(OC)c(OC)c3)nn(C)c2s1`, the growth is 4.41% (active) in experiment [1]; -10.5% (active) in experiment [2]; 4.29% (active) in experiment [3]; 69.5% in experiment [4]; 22.1% in experiment [5]; 24% in experiment [6]. In addition, the growth is 35.5% in experiment [7]; -10.1% (active) in [8]; 11.5% in experiment [9]; -8.48% (active) in experiment [10]; 24.5% in experiment [11]; 13.7% in [12]. The growth in experiment [13] was -24.5% (active); in [14], 10.8%; in experiment [15] it was 11.2%; in experiment [16], 13.7%; in experiment [17], 67.2%; in [18] it was 6.62% (active).
`O=C1c2cc(Cl)ccc2-c2c(O)cc(Cl)cc21`: the growth was 39.3% in experiment [1]; 46.6% in experiment [2]; 58.4% in [3]; 101% in experiment [4]; 66.4% in experiment [5]; 94.8% in experiment [6]. Also, the growth was 74.4% in experiment [7]; 80% in experiment [8]; 81.5% in experiment [9]; 3.18% (active) in experiment [10]; 63.9% in experiment [11]; 100% in [12]. Moreover, the growth is 106% in experiment [13]; 82.7% in experiment [14]; 77% in experiment [15]; 22.2% in experiment [16]; 105% in [17]; 61% in experiment [18].
As for `Cc1c(C(=O)N[C@H](CO)Cc2ccccc2)[nH]c2ccc(Cl)cc2c1=O`, the growth in experiment [1] was 81.4%; in experiment [2], 92.3%; in experiment [3] it was 96.6%; in [4], 112%; in experiment [5], 108%; in [6], 99.8%. Besides, the growth in experiment [7] was 106%; in experiment [8] it was 111%; in experiment [9], 102%; in [10], 108%; in experiment [11], 89.9%; in experiment [12] it was 107%. Besides, the growth in experiment [13] is 89.3%; in [14], 101%; in experiment [15] it was 92.7%; in experiment [16], 97.4%; in experiment [17], 94.4%; in experiment [18], 106%.
For the molecule `CCOC(=O)Cn1nnc(-c2ccc(OCc3ccccc3F)cc2)n1`, the growth in experiment [1] is 35.4%; in experiment [2] it was 90.8%; in experiment [3], 101%; in [4], 92.6%; in experiment [5], 86.4%; in experiment [6] it was 93.5%. In addition, the growth is 87.9% in experiment [7]; 100% in experiment [8]; 81.2% in experiment [9]; 57% in [10]; 72.6% in experiment [11]; 96.9% in experiment [12]. For the same molecule, the growth in [13] was -2.38% (active); in experiment [14], 83.3%; in [15], 75.8%; in [16], 80.1%; in [17] it was 100%; in experiment [18] it was 75.6%.
Consider `O=C(CCc1ccccc1)N1CCN(C(=O)CCc2ccccc2)CC1`, for which the growth in experiment [1] was 94.3%; in experiment [2] it was 92.3%; in experiment [3] it was 96%; in experiment [4], 110%; in experiment [5], 101%; in experiment [6] it was 115%. In addition, the growth is 99.7% in experiment [7]; 118% in experiment [8]; 100% in experiment [9]; 108% in [10]; 108% in experiment [11]; 105% in [12]. Moreover, the growth in experiment [13] is 106%; in experiment [14] it was 109%; in experiment [15], 95.7%; in experiment [16], 99.6%; in experiment [17], 109%; in experiment [18], 111%.
Regarding `CCOC(=O)C1=C(Nc2ccc(OC)cc2)C(N)=NC1=N`, the growth in experiment [1] was 4.05% (active); in experiment [2], 24.7%; in experiment [3] it was 54.5%; in [4], 65.6%; in [5], 59.8%; in experiment [6] it was 34.1%. The growth in [7] is 65%; in experiment [8], 17%; in [9], 48.5%; in [10] it was 28.4%; in experiment [11], 47.5%; in experiment [12], 56.2%. Also, the growth in [13] was -43.1% (active); in experiment [14], 25.2%; in experiment [15], 13.7%; in experiment [16], 34.5%; in [17], 81%; in [18] it was 30.2%.
For the molecule `FC(F)(F)c1ccc(-c2cnc(Cl)nc2NC2CCCCCC2)cc1`, the growth was 39.2% in [1]; -4.84% (active) in experiment [2]; 15.2% in experiment [3]; 28.7% in experiment [4]; 10.6% in experiment [5]; 56.1% in experiment [6]. Further, the growth is 27.7% in [7]; 3.4% (active) in [8]; 41.1% in experiment [9]; 74.2% in experiment [10]; 12.4% in experiment [11]; 52.5% in experiment [12]. The growth is 11% in [13]; 21.5% in [14]; 20.7% in experiment [15]; 16.5% in experiment [16]; 67.9% in experiment [17]; 16.5% in [18].
In the case of `NCCNc1ccc2cc(-c3nc4ccccc4[nH]3)c(=O)oc2c1`, the growth is 86.2% in [1]; 95.7% in experiment [2]; 98.2% in [3]; 101% in experiment [4]; 86.1% in experiment [5]; 104% in experiment [6]. Besides, the growth in experiment [7] was 99.8%; in experiment [8], 98.7%; in [9], 91.6%; in experiment [10] it was 95.1%; in experiment [11], 82.2%; in [12], 84.9%. Moreover, the growth in experiment [13] was 101%; in experiment [14], 103%; in [15], 80.9%; in experiment [16], 93.9%; in [17], 97.9%; in [18], 99.8%.
In the case of `O=C(NNc1nc(N2CCCC2)nc(N2CCCC2)n1)c1ccccc1`, the growth in [1] is 70.8%; in experiment [2], 106%; in [3] it was 104%; in [4], 100%; in experiment [5], 106%; in [6], 121%. Also, the growth in experiment [7] was 103%; in experiment [8], 108%; in experiment [9], 104%; in [10] it was 102%; in experiment [11] it was 97.6%; in [12], 112%. Besides, the growth is 117% in experiment [13]; 104% in experiment [14]; 96.2% in experiment [15]; 109% in experiment [16]; 106% in [17]; 104% in experiment [18].
For `COc1cc([C@@H]2c3cc4c(cc3[C@H](SC(=N)N)[C@H]3COC(=O)[C@H]23)OCO4)cc(OC)c1OC`, the growth in experiment [1] was 14.1%; in experiment [2] it was 8.62% (active); in experiment [3] it was 23.5%; in experiment [4] it was 28.2%; in experiment [5] it was 54.7%; in experiment [6] it was -4.1% (active). The growth was -0.422% (active) in [7]; 1.61% (active) in experiment [8]; 34.2% in experiment [9]; -0.709% (active) in experiment [10]; 58.6% in experiment [11]; 21.7% in experiment [12]. In addition, the growth in [13] is -31.1% (active); in experiment [14], 22.5%; in experiment [15], 14.4%; in experiment [16], 0.571% (active); in experiment [17], -1.43% (active); in experiment [18] it was -0.331% (active).
Regarding `Nc1nc(SCC#CCCl)c2[nH]cnc2n1`, the growth in experiment [1] is 29.9%; in experiment [2] it was 36.2%; in experiment [3], 71.2%; in experiment [4], 90.8%; in experiment [5], 43.1%; in experiment [6], 49.6%. Moreover, the growth in experiment [7] is 25.4%; in experiment [8], 54.5%; in experiment [9] it was 73.6%; in [10], 67%; in experiment [11], 37.2%; in [12], 44.8%. The growth in [13] was 46.7%; in [14], 40.8%; in experiment [15], 34.6%; in experiment [16] it was 39%; in experiment [17] it was 100%; in [18] it was 60.6%.
For `N#CN1CC[C@H](C(=O)Nc2ncc(-c3ccncc3)s2)C1`, the growth is 1.53% (active) in [1]; 7.02% (active) in experiment [2]; 2.72% (active) in experiment [3]; 5.32% (active) in [4]; 3.57% (active) in experiment [5]; 2.96% (active) in [6]. Also, the growth is 12.5% in experiment [7]; -22.1% (active) in experiment [8]; 2.54% (active) in experiment [9]; 5.43% (active) in experiment [10]; -23.4% (active) in experiment [11]; -14.7% (active) in [12]. In addition, the growth in [13] is 6.91% (active); in [14] it was 7.08% (active); in experiment [15] it was 2.99% (active); in experiment [16], 1.83% (active); in experiment [17], 4.61% (active); in [18], -1.2% (active).
For the molecule `COC(=O)c1ccc(Cn2ccc(=O)[nH]c2=O)cc1`, the growth in [1] is 94.1%; in experiment [2], 106%; in experiment [3] it was 115%; in experiment [4], 104%; in [5], 109%; in experiment [6], 116%. Further, the growth in [7] was 114%; in experiment [8] it was 130%; in experiment [9], 121%; in experiment [10] it was 110%; in experiment [11] it was 107%; in experiment [12], 113%. In addition, the growth in experiment [13] is 105%; in experiment [14], 110%; in experiment [15] it was 99.2%; in experiment [16], 104%; in experiment [17], 106%; in [18] it was 103%.
Consider `CC(C)C[C@H](NC(=O)CCn1ccc2ccccc2c1=O)B(O)O`, for which the growth was 8.08% (active) in experiment [1]; 10.4% in [2]; 72.4% in experiment [3]; 65.6% in [4]; 85.9% in experiment [5]; 77.8% in [6]. Further, the growth in experiment [7] is 93.6%; in experiment [8], 28.8%; in experiment [9], 63.3%; in [10] it was 87.9%; in experiment [11], 27.6%; in experiment [12], 43.4%. The growth in experiment [13] is -39.6% (active); in experiment [14], 34.1%; in experiment [15], 33.9%; in [16], 16.9%; in [17], 59.9%; in experiment [18] it was 68.8%.
